Bioassay records from PubChem BioAssay.
D3 antag: qHTS of D3 Dopamine Receptor Antagonist: qHTS. max response, negative = inhibition, %. hit rate 2.5% among 360,000. D3R cells, DiscoveRx beta-arrestin luminescence, antagonist mode; hits give low values. AID 652054, 2013; in the data active = max response below about -50%; inconclusive = no clear call, values can overlap the other calls; note: % is set by controls: 0 for no effect and ±100 for the full control effect
Target sequence (P35462 whole entry, looked up): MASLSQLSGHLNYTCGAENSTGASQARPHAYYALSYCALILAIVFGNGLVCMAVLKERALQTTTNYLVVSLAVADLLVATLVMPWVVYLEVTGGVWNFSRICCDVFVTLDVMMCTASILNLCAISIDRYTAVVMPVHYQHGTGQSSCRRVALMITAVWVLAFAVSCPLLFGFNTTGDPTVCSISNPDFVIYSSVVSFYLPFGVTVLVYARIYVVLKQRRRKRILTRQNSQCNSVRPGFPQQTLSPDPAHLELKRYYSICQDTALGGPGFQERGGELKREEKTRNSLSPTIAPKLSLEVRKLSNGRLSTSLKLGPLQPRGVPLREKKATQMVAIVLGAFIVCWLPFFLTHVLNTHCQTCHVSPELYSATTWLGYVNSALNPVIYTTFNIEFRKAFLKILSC
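Cells plated overnight at 1500 cells/well, then exposed to library compounds with dopamine controls for 90 minutes at 37 degrees C. DiscoveRx reagent added for 30–60 minutes at room temperature; luminescence read, quantitative HTS format.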
TDP1 cell CPT: qHTS for Inhibitors of human tyrosyl-DNA phosphodiesterase 1 (TDP1): qHTS in cells in presence of CPT; chicken DT40 Tdp1-/-;hTDP1 cells + 20 nM CPT, ATP luminescence, 48 h; Potency, µM (doses to about 46.2 µM), without a hit: at the highest dose activity change, negative = growth inhibition, most hits filed as inhibitors; hit rate 12% among 420,000; AID 686979, 2013; note: potency is the fitted concentration of half-maximal effect; % is set by controls: 0 for no effect and ±100 for the full control effect; nearly all actives have a fitted effect of over 55% in size
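Chicken DT40 Tdp1-/- cells stably complemented with human TDP1 were seeded at 400 cells/well in medium containing 20 nM camptothecin, exposed to pin-transferred compounds, and grown at 37 °C for at least 48 hr. Viability was read as ATP luminescence.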
TDP1 cell noCPT: qHTS for Inhibitors of human tyrosyl-DNA phosphodiesterase 1 (TDP1): qHTS in cells in absence of CPT. hit rate 15% among 420,000. Potency, µM (highest dose often 46.2 µM), for inactives: at the top dose activity change, negative = growth inhibition, hits mostly inhibitors. DT40 Tdp1-/- hTDP1 cells, no CPT, ATP luminescence, 48 h; note: potency is the fitted concentration of half-maximal effect; % is set by controls: 0 for no effect and ±100 for the full control effect; nearly all actives have a fitted effect of over 55% in size
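A cellular qHTS used chicken DT40 cells lacking endogenous Tdp1 but carrying stably transfected human TDP1. Compounds were applied without camptothecin, and cell growth kinetics were judged by ATP-dependent luminescence after ≥48 hr.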
IL1B secr inh: qHTS for Inhibitors of Inflammasome Signaling: IL-1-beta AlphaLISA Primary Screen. THP-1 LPS/ATP IL-1B secretion, AlphaLISA, 16 h; hits give low values. activity change, % at 57.5 µM. hit rate 4.7% among 360,000; in the data active = activity change below about -50%; inconclusive = mostly about -30% to -49%; note: % is set by controls: 0 for no effect and ±100 for the full control effect
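Secreted IL-1B measured by AlphaLISA bead assay after 16 h compound exposure of THP-1 cells; compounds (final up to 57.5 uM) added 1 h before LPS (250 ng/mL) and ATP (1.25 mM) stimulation; lower signal means less secretion.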
DRD3 agonist: qHTS of D3 Dopamine Receptor Agonist: qHTS | D3R DiscoveRx beta-arrestin cells, luminescence, 90 min | max activation, % | hit rate 0.58% among 410,000 | D(3) dopamine receptor (Homo sapiens), P35462; in the data active = max activation above about 30%; note: 0% is about no effect
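Agonist mode: compounds and dopamine controls were applied to plated cells for 90 min at 37 degrees C after an overnight attachment at 1500 cells/well. Luminescent read-out followed 30 - 60 minutes at room temperature with DiscoveRx detection reagent.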
ClpP mod: qHTS Assay for Activators of ClpP | ATP-dependent Clp protease proteolytic subunit (Bacillus subtilis (strain 168)), P80244 | purified B. subtilis ClpP, FRET peptide cleavage, 20 min | Potency, µM (titrated, usually from 57.5 µM), for the others: at the highest dose activity change, negative = active | hit rate 1.9% among 340,000; active = well fitted falling curve with a large enough effect; inconclusive = small, poorly fitted or top-dose-only effect; inactive = no such curve, though single readings can be large or run the other way; note: potency is the fitted concentration of half-maximal effect; the source files actives as falling curves though it sought activators and does not explain the sign; nearly all actives have a fitted effect of over 65% in size
Target sequence (P80244 whole entry, looked up): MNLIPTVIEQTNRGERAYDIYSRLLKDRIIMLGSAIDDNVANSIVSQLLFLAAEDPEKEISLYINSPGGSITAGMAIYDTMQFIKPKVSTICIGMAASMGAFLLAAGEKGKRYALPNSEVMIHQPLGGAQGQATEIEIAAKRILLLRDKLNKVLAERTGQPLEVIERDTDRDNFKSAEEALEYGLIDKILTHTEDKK
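ClpP 10 microg/mL final, pH 8 Tris/KCl buffer with BSA, glycerol, Tween-20; compound pinned in; FRET-FV substrate; RT 20 min; Ex320/Em430; ΔFRET vs ADEP 5.8 microM, DMSO, no enzyme.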
* = called active by the depositor; ? = inconclusive; nt = no result given. In the library only some 21% were active in any assay of this set; here they are far more common. Unless noted, calls come from the whole dose curve; as a rule, active = well fitted inhibition curve with a large enough effect; inconclusive = small, poorly fitted or top-dose-only effect; inactive = flat fitted curve, though single readings scatter.

SMILES	D3 antag	TDP1 cell CPT	TDP1 cell noCPT	IL1B secr inh	DRD3 agonist	ClpP mod
O=C(Cn1cc(COc2ccc(Br)cc2[N+](=O)[O-])nn1)c1ccc(O)cc1	-59*	?	2%	-5	-14	0%
CCn1c(N)c(C(=O)NCCOC)sc1=S	-13	-3%	0%	14	5	0%
CCn1nnc2cc(C(=O)Nc3cccc(Cl)c3)ccc21	nt	6%	-17%	nt	-8	2%
COc1ccc(-c2cnnn2-c2ccc(NC(=O)c3ccccc3OC)cc2)cc1	nt	21µM*	?	nt	-20	0%
COC(=O)N=Nc1c(O)n(Cc2ccccc2)c2ccccc12	0	-23%	?	-10	-8	nt
COc1cccc(CNC(=O)c2nn(-c3ccccc3Cl)nc2CO)c1	nt	?	-28%	nt	-12	-9%
CCCCn1c(=O)c(-c2ccccc2)c(O)c2ccccc21	9	10%	-2%	59	4	-26%
Cc1ccc(-n2c(=O)c3ccc(C(=O)NCc4ccco4)cc3n(CC(=O)Nc3ccc(C)c(F)c3)c2=O)cc1	nt	?	-25%	nt	-2	-7%
Cc1ccc(CN2CCC(Oc3cccc(C(=O)N(C)CCN(C)C)c3)CC2)cc1C	-10	?	?	-65*	-18	nt
CC(=O)c1cccc(S(=O)(=O)Nc2cccnc2)c1	-21	4%	-11%	11	-9	nt
CCCOC(=O)c1cccc(Nc2nc(C(=O)OCC)nc3ccccc23)c1	nt	16µM*	13µM*	nt	2	-22%
Cc1ccc(C2(C)NC(=O)N(CC(=O)N3CCN(S(=O)(=O)c4ccc(Cl)s4)CC3)C2=O)cc1 (centres undefined)	1	21µM*	?	-6	0	-4%
Cc1cc(NC(=O)c2cnn(-c3ccccc3)c2-n2cccc2)ccc1Br	nt	18µM*	?	nt	3	-5%
CCCCNC(=O)C[C@@H]1C[C@@]2(C(=O)OCC)CCCC=C2N(Cc2ccc(Cl)cc2Cl)C1=O	0	21µM*	-92%	?	-14	3%
OC(COCc1ccccc1)CN1CCN(c2ccccc2F)CC1 (centres undefined)	15	-6%	-9%	28	51*	0%
CCOc1ccccc1C(=O)Nc1ccccc1C(N)=O	-9	-23%	-23%	-9	-21	-2%
CC(C)(CNC(=O)c1ccc([N+](=O)[O-])c(Cl)c1)CNC(=O)c1ccc([N+](=O)[O-])c(Cl)c1	-26	18µM*	21µM*	-113*	-20	16µM*
C=CCNc1nc(-c2sc(NC(C)=O)nc2C)cs1	-14	10µM*	16µM*	-58*	0	-14%
O=C(c1cccc(C(F)(F)F)c1)C1CCCN(C(=O)c2cc(C3CC3)[nH]n2)C1 (centres undefined)	19	?	?	-4	4	-2%
Cc1ccc(-c2nnc(Nc3ccc(C(=O)N(C)C)cc3)c3ccccc23)cc1S(=O)(=O)NCC1CCCO1 (centres undefined)	15	15µM*	23µM*	-23	0	-1%
OCCN1CCN(c2cc(-c3ccc(CO)cc3)nc3ccnn23)CC1	?	-2%	-10%	15	-7	5%
COc1ccc(N=Cc2c(O)n(-c3ccc(OC)cc3)c(=O)c3ccccc23)cc1	-16	-28%	-40%	-20	5	nt
CCN(CC)c1ccc(C(=O)Nc2ccc3nc(N(CC)CC)cc(C)c3c2)cc1	nt	?	?	nt	0	5%
COc1cccc(N2CCN(c3nc(-c4ccccc4C)cc(=O)[nH]3)CC2)c1	5	-49%	?	-73*	6	-6%
O=C(COc1ccc(-c2ccccc2)cc1)N/N=C/c1cccnc1	13	?	?	8	2	1%
SMILES	D3 antag	TDP1 cell CPT	TDP1 cell noCPT	IL1B secr inh	DRD3 agonist	ClpP mod
CCCCCCN1C[C@@H](n2cc(-c3ccc(F)cc3)nn2)[C@H](O)C[C@@H]1c1ccccc1	0	?	13µM*	-10	4	-2%
Cc1ccc(N2C(=O)CC(Sc3nc(C)cc(C)n3)C2=O)cc1 (centres undefined)	-1	7.3µM*	8.2µM*	43	-3	-3%
O=C(COC(=O)c1c(Cl)ccc(Cl)c1Cl)NCC1CCCO1 (centres undefined)	12	-15%	-22%	2	-1	-1%
CCOc1ccc(C(=O)NNC(=O)CNC(=O)c2ccc(C)s2)cc1OC	10	-2%	1%	27	-2	-2%
CCC(=O)N1CCc2cc(Br)cc(S(=O)(=O)N3CCN(C(=O)c4ccco4)CC3)c21	44	8%	-21%	9	3	-2%
COc1ccc2[nH]cc(CCNc3ncncc3-c3ccc4c(c3)OCO4)c2c1	nt	6.5µM*	18µM*	nt	nt	nt
Cc1cc(OC(C)C(=O)N(Cc2ccco2)Cc2ccccc2F)cc(C)c1Cl (centres undefined)	nt	21µM*	13µM*	nt	-7	-1%
COC(=O)[C@]12CCCCC=C1N(CCC1=CCCCC1)C(=O)[C@H](CC(=O)NCCC(C)C)C2	20	?	?	?	-5	-3%
Cc1ccc(-c2cnc3c(Nc4cccc(OC(F)(F)C(F)F)c4)nccn23)cc1	20	23µM*	16µM*	-17	1	5%
COc1ccc(CCNC(=O)C(CC(C)C)N2Cc3ccccc3C2=O)c(OC)c1OC (centres undefined)	nt	?	?	nt	-4	0%
COc1cccc(OC)c1C(=O)N1CCN(Cc2ccccc2C(F)(F)F)CC1	44	?	?	-16	4	32µM*
CCOc1ccc(NC(=O)c2c(NCc3cccnc3)sc3c2CCCC3)cc1	nt	?	?	nt	6	-4%
COc1ccccc1C1c2ccc3ccccc3c2Oc2ncn(CCN(C)C)c(=N)c21 (centres undefined)	-21	?	16µM*	-98*	5	nt
